# MARV entry inh – qHTS for inhibitors of binding or entry into cells for Marburg Virus | 1.8% of 300,000 active | Potency, µM (titrated, usually from 37.8 µM), actives largely listed as inhibitors | Marburg virus pseudotyped entry inhibition, cell reporter; calls by dose curve; tested in HEK293 cells
# Vaccinia Venus – qHTS for Stage-Specific Inhibitors of Vaccinia Orthopoxvirus: Venus Reporter Primary qHTS; 0.46% of 330,000 active; Vaccinia virus Venus reporter expression, fluorescence; Potency, µM (top dose mostly 36.5 µM), actives largely listed as inhibitors; calls by dose curve; tested in A549 cells; further: nearly all actives have a fitted effect of over 30% in size
# Vaccinia mCherry – qHTS for Stage-Specific Inhibitors of Vaccinia Orthopoxvirus: mCherry Reporter Primary qHTS | Vaccinia virus mCherry reporter infection, fluorescence | Potency, µM (titrated, usually from 36.5 µM), actives largely listed as inhibitors | 0.63% of 310,000 active | AID 720579, 2013; calls by dose curve; tested in A549 cells; further: nearly all actives have a fitted effect of over 35% in size
# HCMV inh – qHTS Assay for inhibitors of the human cytomegalovirus (HCMV). HFF cells, HCMV-luciferase reporter, 72 h; hits give low values. activity change, negative = inhibition, % at 57.5 µM. 4.5% of 410,000 active; in the data active means activity change below about -60%; inconclusive means no clear call, values can overlap the other calls; inactive means above about -39%
#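 Cell-based, HFFs, 1000 cells/well, 16 h 37C; cpds in DMSO + HCMV-luc, MOI 1 PFU/cell; 72 h 37C; OneGlo luminescence after 5 min RT; norm. to buffer vs Salinomycin 10uM.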
# LASV entry inh – qHTS for Inhibitors of binding or entry into cells for Lassa Virus; Lassa virus pseudotype entry inhibition, cell reporter; Potency, µM (series often up to 37.9 µM), most hits filed as inhibitors; 1.2% of 300,000 active; calls by dose curve; tested in HEK293 cells; further: nearly all actives have a fitted effect of over 50% in size
# HCV inhibitor – qHTS Assay for Inhibitors of Hepatitis C Virus (HCV); Huh7.5.1 HCVcc-Cre infection, luciferase reporter, 44 h; Potency, µM (highest dose often 41.8 µM), most hits filed as inhibitors; 3.4% of 340,000 active; active means well fitted inhibition curve with a large enough effect; inconclusive means small, poorly fitted or top-dose-only effect, or another doubt; inactive means no such curve, though single readings can be large or run the other way
#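 Whole-lifecycle infectious HCVcc-Cre system; cells 1,000/well, compound then virus (~0.5 moi) added 4 h after plating, 44 h culture. Luciferase read 15 sec following 15 min substrate incubation, room temp.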
# Hits are given with their value; . = inactive; ? = inconclusive; / = not tested or not shown; ! = not confirmed by another sample. Only some compounds are listed: those with a hit (about 7.8% of all), similar ones and a draw of the others.
SMILES,MARV entry inh,Vaccinia Venus,Vaccinia mCherry,HCMV inh,LASV entry inh,HCV inhibitor
O=C(O)CCC(=O)Nc1nnc(C(F)(F)F)s1,.,?,/,.,.,.
O=C(NCc1ccccc1)c1cc2nc(C3CC3)cc(C(F)(F)F)n2n1,?,/,/,.,.,.
Cc1c(C(=O)OCC(=O)c2c(N)n(CC(C)C)c(=O)n(C)c2=O)oc2ccccc12,10µM,?,.,-64,.,?
Cn1cccc1/C=C1\CCC/C(=C\c2cccn2C)C1=O,?,/,/,.,.,13µM
Cc1ccc(Cn2c(=N)n(CC(=O)c3ccccc3)c3ccccc32)cc1,/,/,/,-83.0,/,10µM
Cc1ccccc1C(=O)Nc1ccc2oc(-c3ccc(Cl)c(Cl)c3)nc2c1,/,.,.,.,.,/
CCCN(CCC)CCCNC(=S)Nc1ccc2nc(N3CCN(C)CC3)cc(C)c2c1,/,/,/,.,/,13µM
COc1ccc(-n2c(CCC(=O)O)ccc2-c2ccccc2)c(OC)c1,?,.,.,.,?,/
COC(=O)/C(=N\OCc1ccc(C#N)cc1)c1c(C)nn(C)c1C,.,.,.,-100.0,.,.
Cc1cc(C)nc(/N=C(\N)Nc2ccc(S(=O)(=O)O)cc2)n1,.,.,.,.,.,.
Cc1cc(C)n(CCC(=O)N/N=C/c2ccc(O)cc2)n1,.,.,.,.,.,.
Nc1nccc(-c2ccc(-n3cnc4ccccc43)cc2)n1,?,.,.,-70,.,.
CC(C)Cc1nn2cc(-c3cccc(Br)c3)nc2s1,?,.,.,.,?,/
COC(=O)c1ccccc1NS(=O)(=O)c1cc2c(cc1C)N(C)CCO2,/,.,.,?,10µM,/
COCCN1C(=O)CN(S(C)(=O)=O)CC1(C)C(=O)Nc1ccc2c(c1)OCCO2 (stereo not given),/,.,.,.,/,/
COc1cc(=O)n2c(c1C(=O)NCc1ccco1)CCN(Cc1ccc(F)cc1Cl)CC2,/,.,.,/,/,/
CCc1ccc2nc(N(CCN(CC)CC)C(=O)c3ccco3)sc2c1,/,.,.,.,.,/
COc1ccc(/C=N/NC(=O)c2ccncc2)c(OC)c1,/,/,/,.,/,.
O=C(COc1ccccc1Cl)Nc1ccc(N2CCCC2)cc1,/,/,/,.,/,?
CC(=O)Nc1ccc(S(=O)(=O)N2CCN(C(=O)N3CCCC3)CC2)cc1,.,.,.,.,/,.
O=C(N/N=C/c1ccccn1)c1ccco1,.,/,/,.,.,.
CC(C)(C)c1ccc(-n2ncc3c2CCCC3NC(=O)CCn2cncn2)cc1 (stereo not given),.,.,.,-68,.,.
O=c1c2c(-c3ccc(Cl)cc3)ccnc2[nH]n1-c1ccccc1,.,.,.,.,.,/
O=S(=O)(c1ccc(F)cc1)c1nc(-c2ccco2)oc1Nc1ccccc1,.,/,/,.,?,.
COc1ccc(NC(=O)N2C[C@H]3[C@@H](c4ccccc42)[C@@H](CO)N3C(=O)C2CC2)cc1,/,/,/,.,/,/
SMILES,MARV entry inh,Vaccinia Venus,Vaccinia mCherry,HCMV inh,LASV entry inh,HCV inhibitor
CCOC(=O)/C(C#N)=C/c1c(N2CCCCCC2)nc2ccccn2c1=O,/,/,/,.,/,?
Cc1ccc(S(=O)(=O)N(C)C)cc1NC(=S)Nc1ccc2cn[nH]c2c1,.,.,.,-67,.,.
CCOc1ccccc1C(=O)Nc1nnc(C(C)C)s1,/,.,.,.,/,12.6µM
COc1ccc(Cl)cc1NC(=O)NC(C)c1ccncc1 (stereo not given),.,/,/,.,.,7.1µM
O=C(Nc1ccc(Oc2ccc3nc(NC(=O)c4ccco4)[nH]c3c2)cc1)Nc1cc(C(F)(F)F)ccc1F,/,/,/,/,7.9µM,/
CCOc1ccc(NC(=O)c2ccc3c(c2)N(Cc2ccc(F)cc2)C(=O)CS3=O)cc1 (stereo not given),.,.,.,.,/,.
Cn1ncnc2c(=O)n(C)c(=O)nc1-2,/,/,/,/,/,0.501µM
CC(C)C[C@@H](CN1CCC[C@@H]1CN1C(=S)NC[C@@H]1Cc1ccccc1)N1C[C@H](Cc2ccc(O)cc2)N(CC2CCCCCC2)C1=S,/,.,.,.,/,/
Cc1ccc(-c2nc3c(Cl)cc(C(F)(F)F)cn3c2Cc2ccccc2C(F)(F)F)cc1,/,.,.,.,/,/
NC(=O)CC(NC(=O)Cc1ccc(Br)cc1)c1ccc(N2CCN(c3ccccn3)CC2)c([N+](=O)[O-])c1 (stereo not given),/,?,?,.,/,?
COc1cccc(-c2nc(-c3ccccn3)no2)c1OC,.,.,.,.,.,?
CCCCN(C)CCCNC(=O)c1ccc2nc(N3CCCCC3)sc2c1,.,.,.,.,/,/
O=C(Nc1cccc([N+](=O)[O-])c1)Nc1ccc2c(c1)CCC2,?,.,.,-103.4,?,?
Cc1nn(C)c(Cl)c1CN1CCOc2ccc(CN3CCC(Oc4cccnc4)CC3)cc2C1,/,.,.,/,/,/
Cc1ccc(-n2c(Cc3ccccc3)nnc2SCc2nc(-c3cccs3)no2)cc1C,?,.,.,.,.,/
COc1ccc(C2=C(C)C(=O)N(Cc3ccc(C(=O)Nc4ccc(F)cc4C)cc3)S2(=O)=O)cc1,/,.,.,-63,?,/
CC1Cc2ccccc2N1c1ncnc2nc[nH]c12 (stereo not given),.,.,.,/,?,.
COc1cc(C2C(C#N)=C(N)Oc3cc(O)ccc32)cc(OC)c1OC (stereo not given),1.8µM,.,.,-89,?,.
COc1ccccc1/C=N/NC(=O)c1ccc(N(C)S(=O)(=O)c2ccccc2)cc1,/,/,/,.,/,.
COc1cccc(C(=O)OCC(=O)N2CCc3ccccc32)c1OC,?,.,.,-98,.,?
CCOC(=O)N1CCc2c(sc3c2c(=O)n(-c2ccc(Cl)cc2)c(=O)n3CC(=O)Nc2ccccc2)C1,/,.,?,.,.,/
O=C(c1ccc2c3c(cccc13)CC2)C1CCCN(Cc2ncc[nH]2)C1 (stereo not given),.,.,.,.,?,.
O=C(Nc1ccc(N2CCCCC2)c(Cl)c1)c1ccc(N2CCOCC2)c([N+](=O)[O-])c1,?,?,.,-80,?,?
CSc1cc(-c2ccccc2)n(C)c(=O)c1C#N,.,.,?,-66,.,10µM
O=C1CC(c2ccccc2F)c2cc3c(cc2N1)CCC3 (stereo not given),?,?,?,.,.,.
Cc1cc(C(=O)N/N=C/c2ccc(Cl)c([N+](=O)[O-])c2)c(C)n1-c1ccc(F)cc1,?,.,?,-92.5,13µM,?

# Bioassay records (PubChem)
